Consider 63 compounds from PubChem BioAssay AID651610 (Broad Institute, 2012).

Each structure is given as a SMILES string. Among all 360,000 compounds or so, about 3,900 (1.1%) were called active. Only a selection was taken, and actives are over-represented in it overall. Values without a mark were called inactive.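 Rule for the calls: active = mean replicate inhibition score of at least 50 and every replicate individually at or above 50; inconclusive = only one of the two criteria met; inactive = mean below 50 and not all replicates reaching 50.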

In general, inhibition refers to the drop in the measured response relative to a control, in per cent.

The test can be described thus: blockers of JRFL envelope-mediated fusion – HeLa-JRFL effector, CEM21 target cells, luciferase, primary screen (AID 651610).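 Note: 0% = plate neutral controls and 100% = maraviroc near 300 nM.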 Particulars: HeLa-JRFL Env/CEM21 cell fusion, stronger effect = higher value; at 16.7 µM unless noted.
With `CN1C(=O)c2cc(NC(=O)Cc3cccs3)ccc2OC[C@@H]2O[C@@H](CC(=O)N[C@@H]3CCN(Cc4ccccc4)C3)CC[C@H]21`, the inhibition was -14%.

`COc1ccc(-c2nnc(SCC(=O)c3ccc4c(c3)OCCO4)o2)cc1`: the inhibition is 22.9% [at 12.3 µM].

For `C[C@H](NC(=O)C[C@H]1CC[C@H]2[C@@H](COC[C@H](O)CN2C(=O)Nc2cccc(Cl)c2)O1)c1ccccc1`, the inhibition was -9.13%.

Regarding `CN1C(=O)c2cc(NC(=O)c3ccc4c(c3)OCO4)ccc2OC[C@@H]2O[C@H](CC(=O)O)CC[C@H]21`, the inhibition was -18.9%.

Turning to `CCOC(=O)[C@]12CCCC=C1N(CCC1=CCCCC1)C(=O)[C@H](CC(=O)NCCCOC)C2`, the inhibition is 20% [at 12.3 µM].

Regarding `O=C(Nc1ccc(-c2ccccc2)cc1)[C@H]1[C@H](CO)[C@H]2Cn3c(cccc3=O)[C@H]2N1CC1CC1`, the inhibition was -13.3%.

As to `O=C(Nc1ccc(N2CCN(C(=O)c3ccccc3)CC2)c(Cl)c1)c1cccnc1`, the inhibition is 86.4% [at 12.3 µM] (active).

`C[C@@H]1CN([C@@H](C)CO)C(=O)c2cc(-c3ccccc3F)cnc2O[C@H]1CN(C)C(=O)C1CC1`: the inhibition is 15%.

Take `Cc1cc(C(C)(C)C)oc1C(=O)N(CC(=O)NC1CCCC1)Cc1ccc(Cl)cc1`: the inhibition was 73.7% [at 12.3 µM] (active).

With `CC(C)NC(=O)N(C)C[C@@H]1Oc2ccc(NC(=O)Cn3cnnn3)cc2CC(=O)N([C@H](C)CO)C[C@H]1C`, the inhibition was 13.5%.

Turning to `Cc1ccccc1-c1cnc2c(c1)C(=O)N([C@H](C)CO)C[C@H](C)[C@@H](CN(C)C(=O)c1ccccc1)O2`, the inhibition was -8.15%.

Turning to `Cc1ccc(S(=O)(=O)Nc2ccc3c(c2)CC(=O)N([C@H](C)CO)C[C@@H](C)[C@H](CN(C)Cc2ccc(C(F)(F)F)cc2)O3)cc1`, the inhibition was 8.6%.

Turning to `CCN(CC)CCCN=Cc1c(O)n(-c2ccc(C)cc2)c(=O)c2ccccc12`, the inhibition was -12.6% [at 12.3 µM].

Consider `CC1CCCCN1S(=O)(=O)c1ccc(C(=O)Nc2nnc(-c3cccs3)o2)cc1` (stereo not drawn), for which the inhibition is 80.2% [at 12.3 µM] (active).

Consider `Cc1n[nH]c(=O)c2c1nnn2Cc1ccc(F)cc1`, for which the inhibition was -10.3% [at 12.3 µM].

Regarding `C[C@H]1CN([C@@H](C)CO)C(=O)c2cc(Br)cnc2O[C@@H]1CN(C)S(=O)(=O)c1ccc(F)cc1`, the inhibition was 48%.

Consider `C[C@@H]1CN([C@H](C)CO)C(=O)c2cc(N(C)C)ccc2O[C@@H]1CN(C)S(=O)(=O)c1cn(C)cn1`, for which the inhibition is 4.03%.

Consider `C[C@@H]1CN([C@@H](C)CO)C(=O)Cc2cc(NS(C)(=O)=O)ccc2O[C@H]1CN(C)S(=O)(=O)c1ccc(F)cc1`, for which the inhibition was -0.637%.

As for `C[C@H](CO)N1C[C@H](C)[C@H](CN(C)S(=O)(=O)c2cccs2)Oc2ccc(NS(=O)(=O)c3ccccc3)cc2C1=O`, the inhibition was 37%.

On to `COc1ccc(CCN2C(=O)N(c3ccc(OC)cc3)C(=O)C2CC(=O)Nc2ccc(OC)cc2)cc1` (stereo not drawn), for which the inhibition was 9.15% [at 12.3 µM].

Take `Cc1noc(C)c1NC(=O)N[C@@H]1CC[C@H](CCNC(=O)C2CCC2)O[C@@H]1CO`: the inhibition was 5.86%.

Regarding `C=CC[n+]1c(-c2ccc(C)cc2)csc1NNC(=O)Nc1ccccc1`, the inhibition was 77.7% [at 12.3 µM] (active).

In the case of `Cc1ccc(S(=O)(=O)Nc2ccc3c(c2)C(=O)N([C@@H](C)CO)C[C@H](C)[C@@H](CN(C)C(=O)Cc2ccccc2)OCCCC[C@H](C)O3)cc1`, the inhibition was -8.35%.

For the compound `CN(C(=O)CCN1C(=O)/C(=C/c2ccccc2F)SC1=S)C1CCS(=O)(=O)C1` (stereo not drawn), the inhibition is -6.28% [at 12.3 µM].

As for `CC(=O)c1ccc(S(=O)(=O)N2CCN(c3nc4c(C)c(C)ccc4cc3C#N)CC2)cc1`, the inhibition is 82.5% [at 12.3 µM] (active).

As to `Cc1cc(C)cc(N2C(=O)CSC2c2cccc([N+](=O)[O-])c2)c1` (stereo not drawn), the inhibition was -6.42%.

As for `CNC[C@H]1Oc2c(NC(=O)C3CC3)cccc2C(=O)N([C@@H](C)CO)C[C@@H]1C`, the inhibition is -1.43%.

Regarding `CNC(=O)c1ccsc1NC(=O)c1ccc(S(=O)(=O)N2CCOCC2)cc1`, the inhibition was -27.2% [at 12.3 µM].

For `C[C@H](CO)N1C[C@H](C)[C@@H](CN(C)C(=O)C2CC2)Oc2cc(C#CC(C)(C)O)ccc2S1(=O)=O`, the inhibition was -33.6%.

`CCOC(=O)N1CCN(C(=O)c2nn(-c3ccc(C)cc3)c(=O)c3c2c2ccccc2n3C)CC1`: the inhibition was -11% [at 12.3 µM].

As to `O=C(NCc1ccncn1)[C@@H]1[C@@H](CO)[C@@H]2Cn3c(ccc(-c4ccc(F)cc4)c3=O)[C@@H]2N1CC1CC1`, the inhibition is -1.91%.

For `Cc1sc2nc(SCCO)n(-c3ccccc3)c(=O)c2c1C`, the inhibition is 14.7% [at 12.3 µM].

As to `Cc1noc(C)c1S(=O)(=O)N(C)C[C@@H]1OCc2ccccc2-c2ccccc2C(=O)N([C@@H](C)CO)C[C@H]1C`, the inhibition was 28.5%.

For the compound `Cn1c2ccccc2c2c(C(=O)N3CCN(c4ccc(F)cc4)CC3)cn(C3CCCC3)c(=O)c21`, the inhibition is 67.5% [at 12.3 µM] (active).

With `c1ccc2c(c1)OCC(CNc1ncnc3nc[nH]c13)O2` (stereo not drawn), the inhibition is 72.9% [at 12.3 µM] (active).

Turning to `C[C@@H]1CCCCO[C@H](CN(C)C(=O)Nc2ccc(C(F)(F)F)cc2)[C@@H](C)CN([C@@H](C)CO)C(=O)c2cc(NS(=O)(=O)c3cccs3)ccc2O1`, the inhibition is 3.25%.

Regarding `Cc1cc(C(=O)N2CCC(C(=O)O)CC2)c(C(F)(F)F)o1`, the inhibition is 87.5% [at 12.3 µM] (active).

Consider `COc1ccc(S(=O)(=O)N2CCOCC2)cc1NC(=O)COc1ccccc1`, for which the inhibition is -4.29% [at 12.3 µM].

Take `O=C(Nc1ccc(N2CCN(C(=O)c3ccccc3)CC2)c(Cl)c1)c1ncn[nH]1`: the inhibition was 5.87% [at 12.3 µM].

With `COc1ccc(C(CNC(=O)c2cccc(NS(=O)(=O)c3ccc(C)c(F)c3)c2)N2CCCC2)cc1` (stereo not drawn), the inhibition is -23.5% [at 12.3 µM].

Turning to `CN(C(=O)c1cccc([N+](=O)[O-])c1)c1ccccc1C(=O)NCc1ccccc1`, the inhibition is 29.4% [at 12.3 µM].

As for `COc1ccc(C2CC(c3cccs3)Nc3nnnn32)cc1` (stereo not drawn), the inhibition is 15.5% [at 12.3 µM].

For `Cc1noc(C)c1NC(=O)N(C)C[C@H]1OCCCC[C@@H](C)Oc2ccc(NS(=O)(=O)c3ccc(Cl)cc3)cc2C(=O)N([C@@H](C)CO)C[C@H]1C`, the inhibition was -65.1%.

As for `C[C@H]1CN([C@@H](C)CO)S(=O)(=O)c2ccc(C3=CCCC3)cc2O[C@@H]1CN(C)Cc1ccccc1`, the inhibition was 18.3%.

Consider `CCN(CC)C(=O)C1=C(C)N(Cc2ccccc2)C(=O)C(CC(=O)NC(c2ccccc2)c2ccccc2)C1` (stereo not drawn), for which the inhibition is -23.1% [at 12.3 µM].

As for `Cc1ccc(CC2(C)C(=O)Nc3ccc(OC(F)(F)F)cc32)cc1` (stereo not drawn), the inhibition was 10.5% [at 12.3 µM].

Turning to `O=C(NC(c1ccc(Cl)cc1)c1cnccn1)C1CCN(Cc2ccc(Cl)cc2)CC1` (stereo not drawn), the inhibition is 16.4% [at 12.3 µM].

As for `CC(=O)N[C@H]1CC[C@H](CCNC(=O)C2CC2)O[C@H]1CO`, the inhibition was -15.4%.

For `CN(C)C(=O)C[C@H]1C=C[C@@H](NC(=O)C2CCC2)[C@@H](CO)O1`, the inhibition was 24.4%.

As for `COc1cccc(S(=O)(=O)Nc2ccc3c(c2)[C@@H]2C[C@H](CC(=O)NC4CCCCC4)O[C@H](CO)[C@@H]2O3)c1`, the inhibition was -12.8%.

With `N#C[C@H]1[C@H](c2ccc(C#Cc3ccc(F)cc3)cc2)[C@@H](CO)N1C(=O)C1CCCC1`, the inhibition was 10.1%.

Regarding `COc1ccccc1CNC(=O)C1CCN(S(C)(=O)=O)CC1`, the inhibition was -69% [at 12.3 µM].

As to `CC1(C(=O)NCc2cccc3ccccc23)CCN1Cc1ccc(-c2ccccc2)o1` (stereo not drawn), the inhibition is 102% [at 12.3 µM] (active).

With `Cc1ccc(S(=O)(=O)NCCC(=O)OCC(=O)N(C)c2ccccc2)cc1`, the inhibition is -4.53% [at 12.3 µM].

In the case of `CN1C(=O)c2cc(NC(=O)c3cnccn3)ccc2OC[C@@H]2O[C@H](CC(=O)O)CC[C@@H]21`, the inhibition was -25.8%.

As to `C[C@H]1CN([C@@H](C)CO)C(=O)c2cc(-c3cccnc3)cnc2O[C@@H]1CN(C)C(=O)C1CC1`, the inhibition is 1.19%.

Regarding `CC(=O)c1ccc(S(=O)(=O)N2CCC3(CC2)OCCO3)cc1`, the inhibition was -7.27% [at 12.3 µM].

For `O=C(NCC[C@H]1CC[C@@H](NC(=O)C2CC2)[C@H](CO)O1)c1ccc(F)cc1`, the inhibition was 13.4%.

Turning to `Cc1ccc(-c2cn3cc(C)ccc3n2)cc1`, the inhibition is 60.5% [at 12.3 µM] (active).

Consider `COc1ccc(Nc2nc(NCc3ccco3)nc(N/N=C/c3ccccc3Cl)n2)cc1`, for which the inhibition was -11.9% [at 12.3 µM].

As for `Cc1ccc(-n2c(N)c(C(=O)N3CCOCC3)sc2=S)c(C)c1`, the inhibition was 24.4% [at 12.3 µM].

As for `C[C@H](CO)N1C[C@H](C)[C@@H](CN(C)C(=O)Nc2ccc3c(c2)OCO3)OCCCC[C@H](C)Oc2ccc(NC(=O)Nc3ccc4c(c3)OCO4)cc2C1=O`, the inhibition is -2.35%.

`O=C(C[C@H]1C[C@H]2c3cc(NC(=O)Nc4ccc(C(F)(F)F)cc4)ccc3O[C@H]2[C@@H](CO)O1)NCCc1ccccc1`: the inhibition is 6.45%.
